In PubChem BioAssay AID588676 (Johns Hopkins Ion Channel Center, 2011):
Among all 310,000 compounds or so, about 3,900 (1.3%) were called active.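 The calls were made as follows: active = calcium-response B-score plate-corrected more than 3 library SD below zero, starting fluorescence within 5 deviations, no agonist response on first addition; inactive = the rest.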 The full list was thinned out, with actives kept by preference.

Target: Mas-related G-protein coupled receptor member X1 (Homo sapiens) (UniProt Q96LB2)
Assay: antagonists of human MrgX1 receptor, primary screen, HEK293 cells, Fluo-4 calcium flux (AID 588676);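 as to B-score: peak minus trough fluorescence over baseline after final BAM8-22 challenge near maximal dose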
Settings: Fluo-4, BAM8-22 antagonism, at 10 µM; hits give low values

Chain of Mas-related G-protein coupled receptor member X1 (Homo sapiens) (Q96LB2 whole entry, looked up): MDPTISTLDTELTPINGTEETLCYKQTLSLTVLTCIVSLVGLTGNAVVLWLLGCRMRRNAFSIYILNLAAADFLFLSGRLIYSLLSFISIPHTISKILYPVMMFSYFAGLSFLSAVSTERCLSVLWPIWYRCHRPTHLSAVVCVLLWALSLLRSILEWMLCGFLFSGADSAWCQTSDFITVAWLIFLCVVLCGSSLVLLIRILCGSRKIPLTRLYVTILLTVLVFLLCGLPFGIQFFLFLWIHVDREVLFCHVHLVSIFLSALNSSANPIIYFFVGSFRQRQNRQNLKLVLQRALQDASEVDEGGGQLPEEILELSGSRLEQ

B-score, inactive:
O=C(O)c1ccc(N/N=C/c2ccc3ncccc3c2)cc1
COc1cc2ccccc2cc1C(=O)N(CCN(C)C)c1nc2c(F)cccc2s1
Nc1ccc(SCCN2C(=O)c3ccccc3C2=O)cc1
O=C(COc1ccccc1F)NC1CC1
COc1ccc(CCNC(=O)C2CC3Cn4c(nc5cc(C)c(C)cc54)C3N2C)cc1 (configuration not stated)
COc1cc(NC(=O)CN2C(=O)NC(C)(c3ccc(OC(F)F)cc3)C2=O)cc(OC)c1OC (configuration not stated)
CCN(CC)c1ccc(NC(=O)CN2CCN(c3ccccn3)CC2)cc1
CCOC(=O)N1CCN(S(=O)(=O)c2ccc(OC)cc2)CC1
FC(F)(F)c1cccc(-c2cc3ccccc3nc2N2CCCC2)c1
O=C1c2ccccc2C(Nc2ccc3c(c2)OCCO3)N1Cc1ccco1 (configuration not stated)
CCS(=O)(=O)c1ccc2oc(SCC(=O)N3c4ccccc4CC3C)nc2c1 (configuration not stated)
O=C(NCCCc1ccccc1)C(=O)c1c[nH]c2ccccc12
Cc1ccc(CCC(=O)Nc2ncc(Cc3cc(Cl)ccc3Cl)s2)o1
ON=C1/C(=N\O)CC2(C/C1=N/O)OCCO2
CC(C)(C)c1ccc(/C=C/C(=O)Nc2ncccn2)cc1
Cc1cccc(NC(=O)c2nc(S(=O)(=O)Cc3ccccc3)ncc2Cl)c1
CCOC(=O)Cn1c(O)c(N=NC(=O)CNC(=O)Cc2ccccc2)c2ccccc21
Cc1ccc(OCCCn2c(=O)oc3ccccc32)cc1
O=S(=O)(NC1CCCC1)c1ccc(-n2cnnn2)cc1
O=C(NN1C(=O)C2CCCCC2C1=O)c1ccco1 (configuration not stated)
CCOC(=O)C1=C(c2ccc(OC)cc2)C(=O)c2ccccc2C1=O
COc1cc(CC(=O)Nc2nc(-c3ccc(F)c(F)c3)cs2)cc(OC)c1OC

B-score, active:
COc1ccc(S(=O)(=O)N2CCN(C(=O)NC3CCCCC3)CC2)cc1 -4.64
CC(C)NC(=S)Nc1cccc2cnccc12 -4.98
O=C(Nc1ccc(Cl)cc1)Nc1ccc(Oc2cccnc2)nc1 -7.03
CCCCCCCCCCOC(=O)Cn1c(COc2ccc(C)cc2)[n+](C)c2ccccc21 -10.1
O=C(Cc1ccccc1)Nc1cccc(C(=O)N/N=C/c2ccco2)c1 -18.1
